Measured values reported in publication PMC12529666, “Dysregulation of AGO2-miRNA dynamics underlies the AGO2-associated Lessel–Kreienkamp syndrome”.

Experiments:
Test in all cases: RNA Bind-n-Seq (nitrocellulose filter binding and sequencing); miR-122 guide loaded in AGO2; 60 min incubation; 30 mM Tris pH 8.0, 100 mM potassium acetate, 2 mM magnesium acetate, 0.5 mM TCEP, 0.005% NP-40, 0.01 mg/ml yeast tRNA; 3 nM AGO2-miR-122, 100 nM RNA library; 60; high values mean tight binding
Conditions in all cases: protein: recombinant; tags: His6 (N-terminal, pFastBac HTA)
AGO2 L192P = AGO2 L192P (Homo sapiens, UniProt Q9UKV8 1-859, L192P;S387D;S824A;S828D;S831D;S834A)
Outline: (§1)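 Fold enrichment is each target's read fraction divided by its read fraction in the input library. Sf9 insect cells expressed His-tagged AGO2 from baculovirus; the protein was loaded with a synthetic guide RNA and purified by Ni-NTA and a biotinylated capture oligo. The bound RNA was extracted, reverse-transcribed, barcode-amplified and sequenced on Illumina.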

AGO2 A367P = AGO2 A367P (Homo sapiens, UniProt Q9UKV8 1-859, A367P;S387D;S824A;S828D;S831D;S834A)
Outline: as §1

AGO2 T357M = AGO2 T357M (Homo sapiens, UniProt Q9UKV8 1-859, T357M;S387D;S824A;S828D;S831D;S834A)
Outline: as §1

AGO2 F182del = AGO2 F182del (Homo sapiens, UniProt Q9UKV8 1-859, S387D;S824A;S828D;S831D;S834A;del182-182)
Outline: as §1

Sequence of AGO2 L192P (Q9UKV8 whole entry L192P/S387D/S824A/S828D/S831D/S834A): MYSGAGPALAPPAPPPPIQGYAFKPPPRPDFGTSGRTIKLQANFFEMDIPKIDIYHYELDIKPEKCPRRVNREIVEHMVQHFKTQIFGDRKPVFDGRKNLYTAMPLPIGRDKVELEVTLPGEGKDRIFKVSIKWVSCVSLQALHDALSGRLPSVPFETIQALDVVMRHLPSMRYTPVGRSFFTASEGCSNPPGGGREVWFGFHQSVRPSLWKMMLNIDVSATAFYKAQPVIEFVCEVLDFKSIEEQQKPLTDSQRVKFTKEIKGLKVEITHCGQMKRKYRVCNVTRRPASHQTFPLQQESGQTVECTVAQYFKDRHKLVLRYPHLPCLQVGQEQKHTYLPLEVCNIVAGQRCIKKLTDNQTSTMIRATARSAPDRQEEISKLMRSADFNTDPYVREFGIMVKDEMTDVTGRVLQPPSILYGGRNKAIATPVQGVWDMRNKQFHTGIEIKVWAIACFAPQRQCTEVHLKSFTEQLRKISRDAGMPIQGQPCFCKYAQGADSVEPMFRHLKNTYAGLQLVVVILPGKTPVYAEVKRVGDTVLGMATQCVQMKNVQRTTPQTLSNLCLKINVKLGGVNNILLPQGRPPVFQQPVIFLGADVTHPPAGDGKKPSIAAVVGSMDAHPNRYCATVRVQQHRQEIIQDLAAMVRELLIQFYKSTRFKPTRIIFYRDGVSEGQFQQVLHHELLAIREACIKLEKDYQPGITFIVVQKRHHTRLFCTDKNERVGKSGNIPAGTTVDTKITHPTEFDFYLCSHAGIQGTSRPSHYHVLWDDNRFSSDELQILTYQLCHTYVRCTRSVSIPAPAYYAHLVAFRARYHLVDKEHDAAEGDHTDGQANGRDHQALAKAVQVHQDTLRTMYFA
Sequence of AGO2 T357M (Q9UKV8 whole entry T357M/S387D/S824A/S828D/S831D/S834A): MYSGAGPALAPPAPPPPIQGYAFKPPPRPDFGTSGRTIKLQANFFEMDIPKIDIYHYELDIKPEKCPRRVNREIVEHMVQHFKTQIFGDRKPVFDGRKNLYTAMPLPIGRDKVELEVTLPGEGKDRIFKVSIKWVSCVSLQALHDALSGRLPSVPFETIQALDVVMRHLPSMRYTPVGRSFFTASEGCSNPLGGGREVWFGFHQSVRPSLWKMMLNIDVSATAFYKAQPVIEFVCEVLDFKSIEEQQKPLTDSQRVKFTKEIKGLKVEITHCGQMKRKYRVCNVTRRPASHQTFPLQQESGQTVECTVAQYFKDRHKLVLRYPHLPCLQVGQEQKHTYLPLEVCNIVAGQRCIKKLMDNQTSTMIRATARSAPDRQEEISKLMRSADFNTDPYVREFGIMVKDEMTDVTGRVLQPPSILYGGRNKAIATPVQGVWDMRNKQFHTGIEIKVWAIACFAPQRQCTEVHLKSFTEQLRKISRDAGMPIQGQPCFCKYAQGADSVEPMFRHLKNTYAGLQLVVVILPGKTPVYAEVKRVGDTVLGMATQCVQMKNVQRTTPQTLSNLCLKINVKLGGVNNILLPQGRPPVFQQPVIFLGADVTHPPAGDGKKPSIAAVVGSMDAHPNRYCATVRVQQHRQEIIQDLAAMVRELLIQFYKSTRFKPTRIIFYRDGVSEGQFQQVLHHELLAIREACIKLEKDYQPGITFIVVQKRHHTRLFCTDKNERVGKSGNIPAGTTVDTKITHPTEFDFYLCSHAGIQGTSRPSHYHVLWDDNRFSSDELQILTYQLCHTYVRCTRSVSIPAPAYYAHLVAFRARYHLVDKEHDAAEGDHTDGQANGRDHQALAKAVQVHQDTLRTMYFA
Sequence of AGO2 A367P (Q9UKV8 whole entry A367P/S387D/S824A/S828D/S831D/S834A): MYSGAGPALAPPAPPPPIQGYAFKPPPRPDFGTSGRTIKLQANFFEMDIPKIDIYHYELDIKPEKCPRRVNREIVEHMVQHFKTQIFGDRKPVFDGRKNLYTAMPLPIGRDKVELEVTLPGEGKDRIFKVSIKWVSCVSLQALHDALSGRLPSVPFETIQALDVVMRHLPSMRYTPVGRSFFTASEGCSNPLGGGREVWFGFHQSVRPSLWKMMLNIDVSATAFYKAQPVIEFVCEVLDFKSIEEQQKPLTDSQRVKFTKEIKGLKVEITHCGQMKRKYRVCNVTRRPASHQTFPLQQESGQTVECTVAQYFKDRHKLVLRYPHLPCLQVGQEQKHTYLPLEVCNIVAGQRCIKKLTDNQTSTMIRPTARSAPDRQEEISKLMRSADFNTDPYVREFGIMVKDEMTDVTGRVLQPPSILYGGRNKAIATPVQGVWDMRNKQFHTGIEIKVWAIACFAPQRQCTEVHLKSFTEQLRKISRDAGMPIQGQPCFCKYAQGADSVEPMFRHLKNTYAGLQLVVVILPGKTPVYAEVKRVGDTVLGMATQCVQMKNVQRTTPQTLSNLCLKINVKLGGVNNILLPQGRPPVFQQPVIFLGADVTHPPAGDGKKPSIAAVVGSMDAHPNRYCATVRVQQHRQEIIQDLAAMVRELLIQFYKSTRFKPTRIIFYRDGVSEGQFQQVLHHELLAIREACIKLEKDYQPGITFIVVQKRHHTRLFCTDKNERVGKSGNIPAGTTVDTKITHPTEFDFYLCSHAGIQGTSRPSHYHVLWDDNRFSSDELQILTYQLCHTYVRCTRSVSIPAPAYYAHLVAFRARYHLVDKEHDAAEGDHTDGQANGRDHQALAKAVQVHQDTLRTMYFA
Sequence of AGO2 F182del (Q9UKV8 other isoform, or with tags, fused parts or gaps S387D;S824A;S828D;S831D;S834A;del182-182): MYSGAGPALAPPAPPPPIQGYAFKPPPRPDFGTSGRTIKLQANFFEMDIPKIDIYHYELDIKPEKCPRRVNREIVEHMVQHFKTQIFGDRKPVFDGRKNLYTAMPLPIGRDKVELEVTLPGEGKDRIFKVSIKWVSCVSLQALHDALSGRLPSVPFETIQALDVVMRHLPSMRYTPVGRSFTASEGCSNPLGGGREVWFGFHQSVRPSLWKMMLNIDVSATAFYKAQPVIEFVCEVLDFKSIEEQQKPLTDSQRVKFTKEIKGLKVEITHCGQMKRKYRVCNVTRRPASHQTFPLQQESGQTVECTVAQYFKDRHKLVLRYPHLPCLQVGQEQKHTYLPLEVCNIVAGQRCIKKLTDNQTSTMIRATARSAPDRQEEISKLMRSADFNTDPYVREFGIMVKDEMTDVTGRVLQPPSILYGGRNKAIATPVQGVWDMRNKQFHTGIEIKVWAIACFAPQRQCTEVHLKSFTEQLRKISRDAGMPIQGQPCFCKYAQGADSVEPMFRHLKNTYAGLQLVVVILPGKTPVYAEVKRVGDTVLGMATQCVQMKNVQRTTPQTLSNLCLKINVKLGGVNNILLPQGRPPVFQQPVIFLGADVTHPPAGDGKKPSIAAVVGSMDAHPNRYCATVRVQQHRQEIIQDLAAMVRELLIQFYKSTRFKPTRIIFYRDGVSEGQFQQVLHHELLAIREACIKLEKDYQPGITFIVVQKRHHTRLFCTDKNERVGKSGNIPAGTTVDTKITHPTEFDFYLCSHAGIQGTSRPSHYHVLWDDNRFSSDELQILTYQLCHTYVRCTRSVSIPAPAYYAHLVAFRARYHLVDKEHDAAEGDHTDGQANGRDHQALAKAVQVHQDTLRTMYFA

B1: GTGTCCTA (ssRNA)
RNA 1: GAGUUCUACAGUCCGACGAUCCCAACGUGUCCUACACCUGGAAUUCUCGGGUGCCAA
RNA 2: UGGAGUGUGACAAUGGUGUUUG
DNA 1: GATCGTCGGACTGTAGAACTC
DNA 2: TTGGCACCCGAGAATTCCA
modifications: constant regions annealed to DNA blockers; guide miR-122 5' phosphate
binding signal (AGO2 L192P): 0.451 fold enrichment over input
binding signal (AGO2 A367P): 0.158 fold enrichment over input
binding signal (AGO2 T357M): 0.528 fold enrichment over input

B2: GCATCCCA (ssRNA)
RNA 1: GAGUUCUACAGUCCGACGAUCCCAACGCAUCCCACACCUGGAAUUCUCGGGUGCCAA
RNA 2: UGGAGUGUGACAAUGGUGUUUG
DNA 1: GATCGTCGGACTGTAGAACTC
DNA 2: TTGGCACCCGAGAATTCCA
modifications: constant regions annealed to DNA blockers; guide miR-122 5' phosphate
binding signal (AGO2 L192P): 0.48 fold enrichment over input
binding signal (AGO2 A367P): 0.201 fold enrichment over input
binding signal (AGO2 T357M): 0.628 fold enrichment over input
binding signal (AGO2 F182del): 0.282 fold enrichment over input

B3: GCACCCTA (ssRNA)
RNA 1: GAGUUCUACAGUCCGACGAUCCCAACGCACCCUACACCUGGAAUUCUCGGGUGCCAA
RNA 2: UGGAGUGUGACAAUGGUGUUUG
DNA 1: GATCGTCGGACTGTAGAACTC
DNA 2: TTGGCACCCGAGAATTCCA
modifications: constant regions annealed to DNA blockers; guide miR-122 5' phosphate
binding signal (AGO2 L192P): 0.515 fold enrichment over input
binding signal (AGO2 A367P): 0.214 fold enrichment over input
binding signal (AGO2 T357M): 0.601 fold enrichment over input
binding signal (AGO2 F182del): 0.327 fold enrichment over input

B4: GCGTTTTA (ssRNA)
RNA 1: GAGUUCUACAGUCCGACGAUCCCAACGCGUUUUACACCUGGAAUUCUCGGGUGCCAA
RNA 2: UGGAGUGUGACAAUGGUGUUUG
DNA 1: GATCGTCGGACTGTAGAACTC
DNA 2: TTGGCACCCGAGAATTCCA
modifications: constant regions annealed to DNA blockers; guide miR-122 5' phosphate
binding signal (AGO2 L192P): 0.484 fold enrichment over input
binding signal (AGO2 A367P): 0.173 fold enrichment over input
binding signal (AGO2 T357M): 0.582 fold enrichment over input

B5: ATGTTTTG (ssRNA)
RNA 1: GAGUUCUACAGUCCGACGAUCCCAACAUGUUUUGCACCUGGAAUUCUCGGGUGCCAA
RNA 2: UGGAGUGUGACAAUGGUGUUUG
DNA 1: GATCGTCGGACTGTAGAACTC
DNA 2: TTGGCACCCGAGAATTCCA
modifications: constant regions annealed to DNA blockers; guide miR-122 5' phosphate
binding signal (AGO2 L192P): 0.387 fold enrichment over input
binding signal (AGO2 A367P): 0.134 fold enrichment over input
binding signal (AGO2 T357M): 0.541 fold enrichment over input

B6: ACGCCTTG (ssRNA)
RNA 1: GAGUUCUACAGUCCGACGAUCCCAACACGCCUUGCACCUGGAAUUCUCGGGUGCCAA
RNA 2: UGGAGUGUGACAAUGGUGUUUG
DNA 1: GATCGTCGGACTGTAGAACTC
DNA 2: TTGGCACCCGAGAATTCCA
modifications: constant regions annealed to DNA blockers; guide miR-122 5' phosphate
binding signal (AGO2 L192P): 0.367 fold enrichment over input
binding signal (AGO2 A367P): 0.164 fold enrichment over input
binding signal (AGO2 T357M): 0.54 fold enrichment over input

B7: ATATCTTG (ssRNA)
RNA 1: GAGUUCUACAGUCCGACGAUCCCAACAUAUCUUGCACCUGGAAUUCUCGGGUGCCAA
RNA 2: UGGAGUGUGACAAUGGUGUUUG
DNA 1: GATCGTCGGACTGTAGAACTC
DNA 2: TTGGCACCCGAGAATTCCA
modifications: constant regions annealed to DNA blockers; guide miR-122 5' phosphate
binding signal (AGO2 L192P): 0.409 fold enrichment over input
binding signal (AGO2 A367P): 0.138 fold enrichment over input
binding signal (AGO2 T357M): 0.513 fold enrichment over input

B8: GTATCCTA (ssRNA)
RNA 1: GAGUUCUACAGUCCGACGAUCCCAACGUAUCCUACACCUGGAAUUCUCGGGUGCCAA
RNA 2: UGGAGUGUGACAAUGGUGUUUG
DNA 1: GATCGTCGGACTGTAGAACTC
DNA 2: TTGGCACCCGAGAATTCCA
modifications: constant regions annealed to DNA blockers; guide miR-122 5' phosphate
binding signal (AGO2 L192P): 0.448 fold enrichment over input
binding signal (AGO2 A367P): 0.17 fold enrichment over input
binding signal (AGO2 T357M): 0.563 fold enrichment over input
binding signal (AGO2 F182del): 0.121 fold enrichment over input

B9: ACGTCCTG (ssRNA)
RNA 1: GAGUUCUACAGUCCGACGAUCCCAACACGUCCUGCACCUGGAAUUCUCGGGUGCCAA
RNA 2: UGGAGUGUGACAAUGGUGUUUG
DNA 1: GATCGTCGGACTGTAGAACTC
DNA 2: TTGGCACCCGAGAATTCCA
modifications: constant regions annealed to DNA blockers; guide miR-122 5' phosphate
binding signal (AGO2 L192P): 0.312 fold enrichment over input
binding signal (AGO2 A367P): 0.143 fold enrichment over input
binding signal (AGO2 T357M): 0.434 fold enrichment over input

B10: ATGCCCCG (ssRNA)
RNA 1: GAGUUCUACAGUCCGACGAUCCCAACAUGCCCCGCACCUGGAAUUCUCGGGUGCCAA
RNA 2: UGGAGUGUGACAAUGGUGUUUG
DNA 1: GATCGTCGGACTGTAGAACTC
DNA 2: TTGGCACCCGAGAATTCCA
modifications: constant regions annealed to DNA blockers; guide miR-122 5' phosphate
binding signal (AGO2 L192P): 0.377 fold enrichment over input
binding signal (AGO2 A367P): 0.134 fold enrichment over input
binding signal (AGO2 T357M): 0.489 fold enrichment over input

B11: GCACCTCG (ssRNA)
RNA 1: GAGUUCUACAGUCCGACGAUCCCAACGCACCUCGCACCUGGAAUUCUCGGGUGCCAA
RNA 2: UGGAGUGUGACAAUGGUGUUUG
DNA 1: GATCGTCGGACTGTAGAACTC
DNA 2: TTGGCACCCGAGAATTCCA
modifications: constant regions annealed to DNA blockers; guide miR-122 5' phosphate
binding signal (AGO2 L192P): 0.381 fold enrichment over input
binding signal (AGO2 A367P): 0.15 fold enrichment over input
binding signal (AGO2 T357M): 0.508 fold enrichment over input
